This is a sample that favours compounds with a hit; in the whole collection about 2.8% have one here.
PI4K2A inh – qHTS for small molecular inhibitors of PI4K2A | AID 1346378, 2018 | Phosphatidylinositol 4-kinase type 2-alpha (Homo sapiens), Q9BTU6 | activity change, negative = inhibition, % at 76.9 µM | purified PI4K2A, ADP-Glo luminescence, 1 h; hits give low values | 420,000 tested, 0.13% active; in the data active = activity change below about -50%; inconclusive = mostly about -30% to -49%;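 also: -100% = wells without enzyme as full effect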
Target sequence (Q9BTU6 whole entry, looked up): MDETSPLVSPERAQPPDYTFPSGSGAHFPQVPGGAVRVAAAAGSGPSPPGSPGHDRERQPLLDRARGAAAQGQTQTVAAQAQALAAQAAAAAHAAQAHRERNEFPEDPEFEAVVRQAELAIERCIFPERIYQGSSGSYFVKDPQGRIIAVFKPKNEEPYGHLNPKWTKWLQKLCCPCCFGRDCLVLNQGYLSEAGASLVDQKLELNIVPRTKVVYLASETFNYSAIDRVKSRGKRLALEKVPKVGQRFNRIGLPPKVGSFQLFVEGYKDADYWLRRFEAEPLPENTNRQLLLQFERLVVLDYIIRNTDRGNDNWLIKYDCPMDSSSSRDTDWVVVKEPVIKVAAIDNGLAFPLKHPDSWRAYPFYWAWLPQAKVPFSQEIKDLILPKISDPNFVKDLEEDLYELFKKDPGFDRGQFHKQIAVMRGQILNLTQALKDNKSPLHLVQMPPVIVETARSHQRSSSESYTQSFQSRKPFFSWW
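In this quantitative HTS, ADP production by PI4K2A was quantified luminescently after 1 h at ambient temperature; 100 microM adenosine served as plate-quality control.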
POLI inh – qHTS for Inhibitors of Polymerase Iota. DNA polymerase iota (Homo sapiens), Q9UNA4. Pol iota fluorescent replication assay, 10 min. Potency, µM (titrated, usually from 115 µM), without a hit: at the highest dose activity, negative = inhibition, usual class: inhibitors. 390,000 tested, 1% active. AID 588590, 2011; also: potency is read from the fitted curve at half-maximal effect
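Pol iota at 10 nM preincubated 15 min with compounds at room temperature; reaction started with fluorescent substrate, 50 nM final. Fluorescence read kinetically at 0 and 10 min; buffer-only wells as negative control.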
Pol eta inh-1 – qHTS for Inhibitors of Polymerase Eta | DNA polymerase eta (Homo sapiens), Q9Y253 | Potency, µM (top dose mostly 114 µM), for the others: at the highest dose activity change, negative = inhibition, most hits filed as inhibitors | recombinant Pol eta, fluorescent DNA replication assay | 390,000 tested, 1.2% active; also: potency is read from the fitted curve at half-maximal effect; % is scaled to controls: 0 for no effect and ±100 for the full control effect
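Pol eta (10 nM) was preincubated with compounds for 15 min at room temperature, after which fluorescent replication substrate (50 nM final) was added to start the reaction. Fluorescence was read kinetically at 0 and 10 min.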
PI5P4Ka inh – qHTS for Inhibitors of phosphatidylinositol 5-phosphate 4-kinase (PI5P4K). Phosphatidylinositol 5-phosphate 4-kinase type-2 alpha (Homo sapiens), P48426. 330,000 tested, 1.2% active. max response, %. AID 652105, 2013. PI5P4Kalpha enzyme, ADP-Glo luminescence, 60 min; hits give low values; active = max response of -50% or lower; inconclusive = between -30% and -50%; inactive = -30% or higher; also: value at the top dose of about 77 µM; % is scaled to controls: 0 for no effect and ±100 for the full control effect
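ADP-Glo luminescence end-point read after a 60 min room-temperature kinase reaction of PI5P4Kalpha plus substrate, initiated with ATP at 5 microM final. Buffer: 0.038 M HEPES pH 7.4, EGTA, 0.1% CHAPS, 5% DMSO.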
Pol beta inh – qHTS Assay for Inhibitors of DNA Polymerase Beta; P06746; Pol beta primer extension/strand displacement, fluorescence kinetic; Potency, µM (series often up to 114 µM), for the others: top-dose activity change, negative = inhibition, actives largely listed as inhibitors; 340,000 tested, 1.3% active; also: potency is read from the fitted curve at half-maximal effect; % is scaled to controls: 0 for no effect and ±100 for the full control effect
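Human Pol beta at 10 nM; strand-displacement substrate 50 nM final. Compound exposure 15 min at room temperature before start, reaction 10 min at room temperature.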
Pol kappa inh-1 – qHTS for Inhibitors of Polymerase Kappa | Potency, µM (titrated, usually from 107 µM), inactives show at the highest dose activity, negative = inhibition, most hits filed as inhibitors | AID 588579, 2011 | 400,000 tested, 0.53% active | DNA polymerase kappa (Homo sapiens), Q9UBT6 | purified Pol kappa, fluorescent DNA synthesis assay, 10 min; also: potency is read from the fitted curve at half-maximal effect; % is scaled to controls: 0 for no effect and ±100 for the full control effect
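Kinetic fluorescence screen: compound preincubated 15 min RT with 10 nM enzyme; 50 nM substrate (final) initiates; reads at 0/10 min.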
Pol kappa inh-2 – qHTS for Inhibitors of Polymerase Kappa: Confirmatory Assay for Cherry-picked Compounds. shares compounds with Pol eta inh-1. purified Pol-kappa, fluorescent strand-displacement substrate. Potency, µM, actives largely listed as inhibitors. 920 tested, 76% active. AID 720501, 2013; also: potency is read from the fitted curve at half-maximal effect
Pol eta inh-2 – qHTS for Inhibitors of Polymerase Eta: Confirmatory Assay for Cherry-picked Compounds; shares compounds with Pol eta inh-1; Pol eta primer extension, TAMRA/BHQ fluorescence, 10 min; Potency, µM, usual class: inhibitors; 2,600 tested, 64% active; also: potency is read from the fitted curve at half-maximal effect
* hit, by the source's call; ? = inconclusive; · = no result given; [ ] = remark or other dose. Unless noted, calls follow the shape of the dose curve; as a rule, active = well fitted inhibition curve with a large enough effect; inconclusive = small, poorly fitted or top-dose-only effect, or another doubt; inactive = no such curve, though single readings can be large or run the other way.

SMILES	PI4K2A inh	POLI inh	Pol eta inh-1	PI5P4Ka inh	Pol beta inh	Pol kappa inh-1	Pol eta inh-2	others
O=C(/C=C/c1ccco1)NC(=S)Nc1ccccc1O	-5	?	-8%	-17	22µM*	?	?
CCSC1=NSC2=NC(=O)/C(=C\c3coc4ccccc4c3=O)C(=N)N12	-8	?	20µM*	-59*	28µM*	-19%	·	Pol kappa inh-2=?
Cc1ccc2ncc(C)c(C)c2c1	·	17%	·	·	·	7%	·
CCOc1ccc(-c2ccc(/C=C3/C(=N)N4C(C)=CSC4=NC3=O)o2)c([N+](=O)[O-])c1	-27	40µM*	14µM*	-59*	35µM*	?	?
C[C@@H]1CCN(C2CC2)S(=O)(=O)c2c(cccc2N2CCC[C@H]2CO)O1	-2	·	·	·	·	·	·
CCN(CC)S(=O)(=O)c1ccc2nc(NC(=O)c3cccnc3)sc2c1	0	-1%	-3%	·	34%	-8%[60.1 µM]	·
CN(C)c1ccc(/C=C/c2cccc3ccccc23)cc1	·	7%	·	·	·	-1%	·
c1csc(-c2nn3c(C4COc5ccccc5O4)nnc3s2)c1 (stereo not drawn)	0	19%	-5%	·	-8%	-8%	·
CC1CCN(CCCNC(=O)c2cc3c(s2)-c2ccccc2OC3)CC1	-4	3%	-16%	-3	-19%	13%	·
O=C(O)c1cccc(-n2cccc2/C=C\[N+](=O)[O-])c1	-5	?	20µM*	-23	?	50µM*	60*
COc1cc(/C=C2\C(C)=C(C#N)c3nc(N)c(C#N)c(C)c32)ccc1OCC(=O)O	-2	-25%	22µM*	-14	2%	-35%	38*
Cc1cc(/C=C(\C#N)C(=O)NCC2CCCO2)c(C)n1-c1ccc(Cl)cc1 (stereo not drawn)	-1	12%	-6%	·	2%	-12%	·
O=C(Nc1nnc(S(=O)(=O)N2CCOCC2)s1)c1ccccc1	0	?	40µM*	?	?	?	?	Pol kappa inh-2=38*
CCOC(=O)[C@]12CCCC=C1N(Cc1ccc(OC)cc1)C(=O)[C@@H]2CC(=O)N1CCN(C(=O)C2CC2)CC1	0	·	·	·	·	·	·
COc1cc(-c2cnc3c(NC=O)cc(-c4ccccc4Cl)cn23)cc(OC)c1OC	1	·	·	-12	·	·	·
O=C(c1cccnc1)N1C2C=CC(C2)C1(C(F)(F)F)C(F)(F)F (stereo not drawn)	2	?	14µM*	-9	40µM*	-7%	?
CC[C@@]1([C@@H]2O[C@@H]([C@H]3O[C@@](O)(CO)[C@H](C)C[C@@H]3C)C[C@@H]2C)CC[C@@H]([C@]2(C)CCC3(C[C@H](O)[C@@H](C)[C@@H]([C@@H](C)[C@@H](OC)[C@H](C)C(=O)O)O3)O2)O1 (stereo partly drawn)	·	·	·	·	·	15%[60.1 µM]	·
Cc1ccnc2ncccc12	·	8%	·	·	·	13%	·
NS(=O)(=O)c1ccc(-c2ccc(/C=N/Nc3ccc(C(=O)O)cc3)o2)cc1	6	50µM*	28µM*	?	-16%	?	?

Assay outcomes deposited in PubChem by National Center for Advancing Translational Sciences (NCATS).
